The sample as a whole holds a higher share of hits than the screen did.
Vaccinia Venus: inhibitors of vaccinia virus (Venus reporter). Vaccinia virus Venus reporter expression, fluorescence. 0.46% of 330,000 active. Potency, µM (titrated, usually from 36.5 µM), without a hit: top-dose activity change, negative = inhibition, hits mostly inhibitors; calls by dose curve; tested in A549 cells; further: potency means the concentration at half of the fitted maximal effect; on the % scale 0 is the no-effect control and ±100 the full control effect; nearly all actives have a fitted effect of over 30% in size
Marburg entry inh: inhibitors of Marburg virus binding or cell entry; Marburg virus pseudotyped entry inhibition, cell reporter; Potency, µM (top dose mostly 37.8 µM), for inactives: at the top dose activity change, negative = inhibition, usual class: inhibitors; 1.8% of 300,000 active; calls by dose curve; tested in HEK293 cells; further: potency means the concentration at half of the fitted maximal effect; on the % scale 0 is the no-effect control and ±100 the full control effect
Lassa entry inh: blocks Lassa virus binding to or entry into cells. Lassa virus pseudotype entry inhibition, cell reporter. Potency, µM (highest dose often 37.9 µM), for inactives: at the highest dose activity change, negative = inhibition, actives largely listed as inhibitors. 1.2% of 300,000 active. AID 540256; calls by dose curve; tested in HEK293 cells; further: potency means the concentration at half of the fitted maximal effect; on the % scale 0 is the no-effect control and ±100 the full control effect; nearly all actives have a fitted effect of over 50% in size
Vaccinia mCherry: vaccinia inhibition (mCherry reporter). Vaccinia virus mCherry reporter infection, fluorescence. Potency, µM (highest dose often 36.5 µM), inactives show top-dose activity change, negative = inhibition, most hits filed as inhibitors. 0.63% of 310,000 active. AID 720579; calls by dose curve; tested in A549 cells; further: potency means the concentration at half of the fitted maximal effect; on the % scale 0 is the no-effect control and ±100 the full control effect; nearly all actives have a fitted effect of over 35% in size
Shiga inhibitor: Shiga toxin inhibition; 9.2% of 290,000 active; inhibition, % at 38.7 µM; AID 2315; Vero cells, Shiga toxin protein synthesis inhibition reporter; in the data active means inhibition mostly above about 28%, no sharp cut-off; inactive means mostly below about 43%; further: 0% is about no effect
CHX counter: affects cycloheximide protein synthesis inhibition readout, counter-screen; cell reporter, cycloheximide protein synthesis inhibition counterscreen; 12% of 300,000 active; max response, %; in the data active means max response mostly above about 13%, no sharp cut-off; inactive means mostly below about 14%; further: read at 38.3 µM for the half of the compounds with a filed dose; 0% is about no effect
* marks the source's active call; other numbers are inactive results; i = inactive; ? = inconclusive; · = not tested or not shown; [ ] = remark or other dose.

SMILES | Vaccinia Venus | Marburg entry inh | Lassa entry inh | Vaccinia mCherry | Shiga inhibitor | CHX counter
O=C(O)c1cccc([N+](=O)[O-])c1C(=O)Nc1cccc2ccccc12 | -7% | 6% | ? | -20% | · | 20*
COc1cc(/C=N/NC(=O)C(=O)NCc2ccco2)cc(Br)c1O | 4% | 7% | 27% | -15% | -10 | -3
Cc1ccc(-c2nn(-c3ccccc3)cc2/C=C/C(=O)O)o1 | · | 0% | 6% | · | 33 | 14*
Cn1c(SCC(=O)c2ccccc2)nnc1-c1ccncc1 | -5% | 0%[46.1 µM] | 11% | -8% | -4 | -3
Cc1c(Cl)cccc1NC(=O)NCc1ccccn1 | · | · | · | · | 31 | 15*
COc1cc(NC(=O)c2cc(-c3cccs3)on2)c(OC)cc1Cl | -7% | 1%[46.1 µM] | 6%[46.1 µM] | -19% | · | ·
CCOC(=O)c1cccc(NC(=O)CN2CCN(c3ccc(OC)cc3)CC2)c1 | -27% | -12% | 1.1µM* | i | -4 | -4
Cc1ccc(/C=N/Nc2ccc3ccccc3n2)o1 | ? | 1.3µM* | 5µM* | ? | -6 | 2
CCOc1ccc(S(=O)(=O)N(CC(=O)Nc2ccc3c(c2)OCO3)c2ccccc2)cc1 | -6% | 3%[46.1 µM] | 9%[46.1 µM] | -4% | · | ·
CC(C)c1cc(C(=O)Nc2ccc3c(c2)OCO3)no1 | -5% | · | · | i | 55* | 30*
Cc1ccc(NCCC(=O)c2cccs2)cc1C | -14% | ? | 12% | i | 58* | 49*
CC(=Nc1ccccc1)C1=C(O)CCCC1=O | 7% | 22% | -1% | i | -2 | -5
CCN(CC)c1ccc(/C=C/C(=O)C2C(=O)C=C(C)OC2=O)cc1 (configuration not stated) | 284% | ? | ? | 20% | 100* | 26*
COc1ccc(/C=N/NC(=O)c2cccc(Br)c2)cc1CN1CCOCC1 | -15% | -4% | 10% | -20% | 18 | 19*
COc1cc(CNCCO)ccc1OCC(=O)Nc1ccc(Br)cc1 | · | -29% | 21% | · | 23 | 24*
COc1cccc(CNC(=O)c2ccc3nc(CCc4ccccc4)oc3c2)c1OC | 7% | · | -12%[46.1 µM] | -12% | · | ·
Fc1ccc(NC(=S)Nc2cccc3cnccc23)cc1 | 6% | -17%[46.1 µM] | · | -4% | 32 | 17*
CC(C)c1ccc(NC(=O)c2cc(S(=O)(=O)N(C)C3CCCCC3)ccc2F)cc1 | -22% | · | ? | -26% | · | ·
Cn1c(SCc2ccccc2)nnc1-c1ccc2c(c1)OCO2 | -11% | 2% | ? | · | 75* | 49*
Nc1c(Cl)c(Cl)nc(C(=O)N/N=C/c2ccco2)c1Cl | · | · | · | · | 9 | -1
CCN1C(=NCCCOC(C)C)N[C@@H](CCc2ccccc2)[C@H](C(=O)OC)[C@H]1C | · | 3%[14.2 µM] | · | · | · | ·
COc1ccc(COC(=O)NN=C2C[C@@H](O)[C@@H](O)[C@@H]3[C@H]4C(=O)N(c5ccc(F)cc5F)C(=O)[C@@H]4CC[C@H]23)cc1 | · | ? | 2.8µM* | · | · | ·
c1ccc(-c2noc(CN3CCN(c4ccccc4)CC3)n2)cc1 | 6% | · | · | 4% | -5 | -2
COc1ccc(-c2nc3ccc(NC(C)=O)cc3c(=O)n2Cc2ccccc2)cc1COc1ccc(NC(C)=O)cc1 | -7% | · | · | i | · | ·
COc1ccc(-c2noc(-c3ccc(Br)o3)n2)cc1 | -4% | 0% | ? | -6% | 69* | 30*
SMILES | Vaccinia Venus | Marburg entry inh | Lassa entry inh | Vaccinia mCherry | Shiga inhibitor | CHX counter
C=C(C)Cn1c(=O)c2c(nc3n2CCN3c2ccc(F)cc2)n(C)c1=O | -7% | · | -1%[46.1 µM] | -12% | · | ·
COc1ccc(Oc2ncc(CN3CCN(c4ccccc4)CC3)s2)cc1 | -16% | 4% | ? | -23% | 24 | 0
CNc1nnc(-c2ccc(C)cc2)c2ccccc12 | ? | 22%[46.1 µM] | 7.9µM* | ? | -27 | -1
O=C(Nc1ccc(CN2CCOCC2)cc1)c1cc2ccccn2n1 | -17% | ? | 6.5µM* | -18% | 38* | 22*
Cc1ccc(NC(=O)Cc2c(O)c3ccccc3[nH]c2=O)c(C)c1 | 2% | -1% | 21% | -11% | 22 | 18*
COc1ccc(NC(=O)c2cccc(N3C(=O)c4cccc([N+](=O)[O-])c4C3=O)c2)cc1 | · | · | · | · | 26 | 24*
Cc1ccc(/C=C2\SC(=S)N(CCCC(=O)Nc3ccc(O)cc3)C2=O)cc1 | -5% | 14%[46.1 µM] | ? | -25% | 39* | 18*
CCOC(=O)c1ccc(NC(=O)C2=C(C)Nc3nc(CCCO)nn3C2c2ccc(OC)cc2)cc1 (configuration not stated) | -8% | 1% | 1% | -3% | 66* | 44*
CCn1cc(Br)c(C(=O)Nc2ccc(OC)cc2)n1 | -7% | 11% | ? | -12% | 30 | 21*
Cc1cccc(N2CCN(CCCNC(=O)c3sc4ncccc4c3-n3cccc3)CC2C)c1 (configuration not stated) | -14% | · | 9%[46.1 µM] | -12% | · | ·
O=C(c1ccccc1)c1ccc(N2CCCC2)cc1 | · | -2% | 3% | · | 53* | 24*
Cc1ccc2nc(-c3ccccc3)cn2c1 | 0% | 0.45µM* | 0.32µM* | i | -13 | 1
COC(=O)c1ccn(-c2nc(-c3ccc(Cl)cc3)cc(C(F)(F)F)n2)n1 | -4% | 5%[46.1 µM] | -1%[46.1 µM] | -6% | · | ·
COc1ccc(-c2c(C)c3ccc(O)cc3oc2=O)cc1OC | · | · | · | · | 8 | 1
Cc1ccc2c(c1)c1c(c(=O)n(Cc3ccccc3)c(=O)n1CC(=O)Nc1ccccc1F)n2C | 12% | · | 0%[46.1 µM] | 10% | · | ·
CN(C)S(=O)(=O)Oc1cccc(C(=O)Nc2ccc(Cl)c(Cl)c2)c1 | ? | -25% | ? | ? | 117* | 72*
COc1ccc(OC)c([C@H]2/C(=C(\O)c3ccccc3)C(=O)C(=O)N2Cc2ccco2)c1 | · | 10%[46.1 µM] | · | · | · | ·
COCCN=c1scc(C)n1/N=C/C1CC2C=CC1C2 (configuration not stated) | -7% | -10%[46.1 µM] | · | -8% | 55 | 13*
O=C(c1ccc(S(=O)(=O)N2CCOCC2)cc1)N1CCCc2ccccc21 | · | -2% | -19% | · | 15 | 22*
CC(=O)Nc1ccc(NC(=O)c2cc(C)nn2-c2ccccc2)cc1 | · | -20% | -7% | · | 0 | -2
COc1ccc(-c2csc(N(CCCN(C)C)C(=O)c3ccccc3Cl)n2)cc1 | ? | 5.6µM* | ? | 11µM* | · | ·
CC(=O)OC[C@H]1O[C@@H](ON=CC[C@@H]2C=C[C@@H](OC(C)=O)[C@@H](COC(C)=O)O2)[C@@H](OC(C)=O)[C@@H](OC(C)=O)[C@@H]1OC(C)=O | · | -12%[14.2 µM] | · | · | · | ·
Cc1nc2ccc(NC(=O)Cc3cccc(F)c3)cc2s1 | -6% | ? | ? | -7% | 39* | 36*

Assay outcomes as filed in PubChem BioAssay.
